About 410 targets per protein were measured; listed, in parts, are those with the strongest signals and a random draw of the rest.
What was measured:
Assay in all cases: glycan array binding signal (z-score within array); higher = stronger binding
[1] = system: Neu5Ac(a2-3)Gal(b1-3)GlcNAc(b1-2)Man(a1-3)[GlcNAc(b1-4)][Neu5Ac(a2-3)Gal(b1-3)GlcNAc(b1-2)Man(a1-6)]Man(b1-4)GlcNAc(b1-4)GlcNAc; conditions: glycan notation: IUPAC condensed, linker removed
Procedure, shortened: (§1)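 Glycan array data came from 3228 arrays in the Consortium for Functional Glycomics database, and only arrays with an available protein sequence were kept. Glycan names were put into IUPAC-condensed notation, and columns mapping to the same glycan were averaged. The binding signal is a within-array Z-score, averaged across arrays of one protein sequence run at different concentrations or buffers and across linkers. A negative Z-score can be read as non-binding.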

[2] = system: Neu5Ac(a2-3)Gal(b1-3)GalNAc6S; conditions: glycan notation: IUPAC condensed, linker removed
Procedure, shortened: as §1

[3] = system: Neu5Ac(a2-3)Gal(b1-3)GlcNAc6S; conditions: glycan notation: IUPAC condensed, linker removed
Procedure, shortened: as §1

[4] = system: Neu5Ac(a2-3)Gal(b1-3)[Neu5Ac(a2-6)]GalNAc; conditions: glycan notation: IUPAC condensed, linker removed
Procedure, shortened: as §1

[5] = system: Neu5Ac(a2-3)Gal(b1-3)GalNAc(b1-4)[Neu5Ac(a2-3)]Gal(b1-4)Glc; conditions: glycan notation: IUPAC condensed, linker removed
Procedure, shortened: as §1

[6] = system: Neu5Ac(a2-3)Gal(b1-3)GalNAc(b1-4)[Neu5Ac(a2-8)Neu5Ac(a2-3)]Gal(b1-4)Glc; conditions: glycan notation: IUPAC condensed, linker removed
Procedure, shortened: as §1

[7] = system: Neu5Ac(a2-3)Gal(b1-3)GlcNAc(b1-3)Gal(b1-4)GlcNAc; conditions: glycan notation: IUPAC condensed, linker removed
Procedure, shortened: as §1

[8] = system: Neu5Ac(a2-3)Gal(b1-3)GalNAc; conditions: glycan notation: IUPAC condensed, linker removed
Procedure, shortened: as §1

[9] = system: Neu5Ac(a2-3)Gal(b1-3)GlcNAc(b1-2)Man(a1-3)[Neu5Ac(a2-3)Gal(b1-3)GlcNAc(b1-2)Man(a1-6)]Man(b1-4)GlcNAc(b1-4)GlcNAc; conditions: glycan notation: IUPAC condensed, linker removed; mutation: R125K
Procedure, shortened: as §1

[10] = system: Neu5Ac(a2-3)Gal(b1-3)GlcNAc(b1-2)Man; conditions: glycan notation: IUPAC condensed, linker removed
Procedure, shortened: as §1

[11] = system: Neu5Ac(a2-3)Gal(b1-3)GlcNAc(b1-6)GalNAc; conditions: glycan notation: IUPAC condensed, linker removed; mutation: R125K
Procedure, shortened: as §1

[12] = system: Neu5Ac(a2-3)Gal(b1-3)GlcNAc; conditions: glycan notation: IUPAC condensed, linker removed
Procedure, shortened: as §1

[13] = system: Neu5Ac(a2-3)Gal(b1-3)[GlcNAc(b1-6)]GalNAc; conditions: glycan notation: IUPAC condensed, linker removed; mutation: R125K
Procedure, shortened: as §1

Man(a1-6)Man = conditions: glycan notation: IUPAC condensed, linker removed
Procedure, shortened: as §1

Man(b1-4)GlcNAc = conditions: glycan notation: IUPAC condensed, linker removed
Procedure, shortened: as §1

[14] = system: Neu5Ac(a2-3)Gal(b1-3)GalNAc(b1-3)Gal(b1-4)GlcNAc; conditions: glycan notation: IUPAC condensed, linker removed
Procedure, shortened: as §1

[15] = system: Neu5Ac(a2-3)Gal(b1-3)[Fuc(a1-4)]GlcNAc; conditions: glycan notation: IUPAC condensed, linker removed
Procedure, shortened: as §1

[16] = system: Neu5Ac(a2-3)Gal(b1-3)[Neu5Ac(a2-3)Gal(b1-4)]GlcNAc; conditions: glycan notation: IUPAC condensed, linker removed
Procedure, shortened: as §1

[17] = system: Neu5Ac(a2-3)Gal(b1-3)GlcNAc(b1-3)GalNAc; conditions: glycan notation: IUPAC condensed, linker removed
Procedure, shortened: as §1

[18] = system: Neu5Ac(a2-3)Gal(b1-3)GalNAc(b1-3)Gal(a1-4)Gal(b1-4)Glc; conditions: glycan notation: IUPAC condensed, linker removed
Procedure, shortened: as §1

Sequence of wLAT-1A (Homo sapiens), Q01650 (Q01650 whole entry): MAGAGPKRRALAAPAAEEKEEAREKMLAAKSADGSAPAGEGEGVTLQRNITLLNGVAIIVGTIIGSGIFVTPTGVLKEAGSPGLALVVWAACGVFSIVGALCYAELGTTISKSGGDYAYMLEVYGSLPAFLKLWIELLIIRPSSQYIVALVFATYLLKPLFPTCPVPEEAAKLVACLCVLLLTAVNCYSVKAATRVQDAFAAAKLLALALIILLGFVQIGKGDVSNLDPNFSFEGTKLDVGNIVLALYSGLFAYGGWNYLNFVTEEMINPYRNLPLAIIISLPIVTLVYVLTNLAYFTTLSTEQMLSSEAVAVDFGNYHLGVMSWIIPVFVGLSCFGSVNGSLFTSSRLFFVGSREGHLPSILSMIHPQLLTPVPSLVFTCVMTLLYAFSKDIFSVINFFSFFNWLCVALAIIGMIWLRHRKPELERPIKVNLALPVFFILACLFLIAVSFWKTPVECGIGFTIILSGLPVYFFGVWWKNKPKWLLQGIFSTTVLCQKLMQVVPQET
Sequence of Aggrecan (Rattus norvegicus), NP_071526 (chain, as listed by the source): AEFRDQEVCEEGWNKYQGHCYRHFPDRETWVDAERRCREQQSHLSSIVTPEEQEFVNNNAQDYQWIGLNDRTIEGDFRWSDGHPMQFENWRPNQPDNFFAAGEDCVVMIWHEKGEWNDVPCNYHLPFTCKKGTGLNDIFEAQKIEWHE
Sequence of Avaren (Actinomycete K97) (chain, as listed by the source): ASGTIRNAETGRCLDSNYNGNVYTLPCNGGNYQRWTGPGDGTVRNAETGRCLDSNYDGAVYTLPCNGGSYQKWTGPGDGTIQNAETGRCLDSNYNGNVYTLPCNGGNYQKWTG
Sequence of PILRa (Mus musculus), Q2YSF3 (Q2YSF3 entry or part of it): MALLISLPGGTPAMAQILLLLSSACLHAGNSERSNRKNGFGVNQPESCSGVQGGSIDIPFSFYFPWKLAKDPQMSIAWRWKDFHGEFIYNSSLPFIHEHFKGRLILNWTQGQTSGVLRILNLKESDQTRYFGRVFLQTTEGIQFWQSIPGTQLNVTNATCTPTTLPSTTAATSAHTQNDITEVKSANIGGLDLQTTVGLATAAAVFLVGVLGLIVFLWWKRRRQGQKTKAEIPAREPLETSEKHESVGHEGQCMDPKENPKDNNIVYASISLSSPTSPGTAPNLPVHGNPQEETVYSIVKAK
Sequence of PILRb (Mus musculus), Q2YSF2 (Q2YSF2 entry or part of it): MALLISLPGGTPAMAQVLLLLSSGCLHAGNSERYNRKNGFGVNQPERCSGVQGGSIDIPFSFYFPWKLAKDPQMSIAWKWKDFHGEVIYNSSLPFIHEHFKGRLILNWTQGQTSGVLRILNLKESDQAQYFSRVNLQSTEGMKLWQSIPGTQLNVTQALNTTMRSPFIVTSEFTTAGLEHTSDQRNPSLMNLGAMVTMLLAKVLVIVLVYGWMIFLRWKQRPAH
Sequence of Neurocan (Homo sapiens), O14594 (O14594 other isoform, or with tags, fused parts or gaps): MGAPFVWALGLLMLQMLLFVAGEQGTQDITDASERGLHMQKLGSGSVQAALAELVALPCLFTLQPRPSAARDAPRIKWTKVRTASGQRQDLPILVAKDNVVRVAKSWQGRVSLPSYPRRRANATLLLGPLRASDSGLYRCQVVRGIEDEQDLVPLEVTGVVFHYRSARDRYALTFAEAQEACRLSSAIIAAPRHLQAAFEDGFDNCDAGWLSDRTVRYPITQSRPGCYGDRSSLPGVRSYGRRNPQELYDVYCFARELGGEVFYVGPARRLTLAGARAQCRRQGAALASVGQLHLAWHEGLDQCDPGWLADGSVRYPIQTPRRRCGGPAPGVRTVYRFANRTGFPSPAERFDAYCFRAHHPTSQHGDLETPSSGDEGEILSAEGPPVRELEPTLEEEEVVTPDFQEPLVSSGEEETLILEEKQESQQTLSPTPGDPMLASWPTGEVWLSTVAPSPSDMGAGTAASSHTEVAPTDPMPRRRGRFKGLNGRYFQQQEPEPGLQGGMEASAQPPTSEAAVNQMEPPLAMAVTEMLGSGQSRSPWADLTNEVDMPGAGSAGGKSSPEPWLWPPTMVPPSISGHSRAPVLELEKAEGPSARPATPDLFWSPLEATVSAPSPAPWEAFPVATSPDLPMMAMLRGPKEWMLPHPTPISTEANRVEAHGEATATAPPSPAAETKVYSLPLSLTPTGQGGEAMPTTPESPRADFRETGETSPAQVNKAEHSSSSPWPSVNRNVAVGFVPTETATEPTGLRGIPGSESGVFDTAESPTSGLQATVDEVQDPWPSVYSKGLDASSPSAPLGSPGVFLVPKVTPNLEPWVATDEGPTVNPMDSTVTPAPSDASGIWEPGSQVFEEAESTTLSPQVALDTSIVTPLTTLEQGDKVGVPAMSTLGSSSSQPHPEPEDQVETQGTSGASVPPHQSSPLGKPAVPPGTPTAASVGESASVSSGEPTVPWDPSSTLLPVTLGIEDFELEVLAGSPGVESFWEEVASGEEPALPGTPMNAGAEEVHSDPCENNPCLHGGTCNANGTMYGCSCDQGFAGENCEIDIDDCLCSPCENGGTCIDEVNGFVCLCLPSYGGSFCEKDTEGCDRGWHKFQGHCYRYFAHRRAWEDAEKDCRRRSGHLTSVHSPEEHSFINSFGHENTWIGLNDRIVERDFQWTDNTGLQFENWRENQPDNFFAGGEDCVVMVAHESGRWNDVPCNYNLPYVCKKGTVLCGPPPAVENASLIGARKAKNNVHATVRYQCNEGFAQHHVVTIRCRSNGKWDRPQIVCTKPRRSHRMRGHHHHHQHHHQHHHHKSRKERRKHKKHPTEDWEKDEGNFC
Sequence of C3b (Homo sapiens), P01024 (P01024 23-667): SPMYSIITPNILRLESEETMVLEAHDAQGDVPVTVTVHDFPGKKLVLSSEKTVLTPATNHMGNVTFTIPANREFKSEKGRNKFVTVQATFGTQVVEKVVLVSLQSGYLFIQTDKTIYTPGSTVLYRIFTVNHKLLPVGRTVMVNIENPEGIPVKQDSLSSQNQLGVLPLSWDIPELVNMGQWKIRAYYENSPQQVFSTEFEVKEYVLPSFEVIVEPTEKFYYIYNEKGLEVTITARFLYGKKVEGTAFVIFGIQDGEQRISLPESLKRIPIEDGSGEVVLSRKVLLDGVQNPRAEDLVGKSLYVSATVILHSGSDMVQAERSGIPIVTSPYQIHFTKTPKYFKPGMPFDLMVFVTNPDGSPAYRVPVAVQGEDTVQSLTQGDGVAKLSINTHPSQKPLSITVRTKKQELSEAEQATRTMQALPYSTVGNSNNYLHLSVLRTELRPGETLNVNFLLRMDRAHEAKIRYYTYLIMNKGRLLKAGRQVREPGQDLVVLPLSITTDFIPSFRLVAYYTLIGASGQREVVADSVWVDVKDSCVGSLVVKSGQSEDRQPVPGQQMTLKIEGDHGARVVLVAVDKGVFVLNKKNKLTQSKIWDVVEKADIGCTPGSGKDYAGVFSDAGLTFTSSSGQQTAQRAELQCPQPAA
Sequence of 6RG (Lolium perenne) (chain, as listed by the source): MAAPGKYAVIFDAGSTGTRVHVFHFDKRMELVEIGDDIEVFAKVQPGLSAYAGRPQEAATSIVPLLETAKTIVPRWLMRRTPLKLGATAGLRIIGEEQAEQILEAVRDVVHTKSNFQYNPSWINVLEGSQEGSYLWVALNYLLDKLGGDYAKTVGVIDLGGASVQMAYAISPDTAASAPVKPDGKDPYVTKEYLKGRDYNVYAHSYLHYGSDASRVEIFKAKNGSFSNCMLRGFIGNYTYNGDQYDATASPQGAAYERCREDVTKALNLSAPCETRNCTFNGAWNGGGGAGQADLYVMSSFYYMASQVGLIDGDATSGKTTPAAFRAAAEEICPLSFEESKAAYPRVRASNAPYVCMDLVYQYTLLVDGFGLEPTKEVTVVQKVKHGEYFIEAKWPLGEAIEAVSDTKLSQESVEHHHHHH
Sequence of SRLC (Mus musculus), Q8VIF6 (Q8VIF6 other isoform, or with tags, fused parts or gaps): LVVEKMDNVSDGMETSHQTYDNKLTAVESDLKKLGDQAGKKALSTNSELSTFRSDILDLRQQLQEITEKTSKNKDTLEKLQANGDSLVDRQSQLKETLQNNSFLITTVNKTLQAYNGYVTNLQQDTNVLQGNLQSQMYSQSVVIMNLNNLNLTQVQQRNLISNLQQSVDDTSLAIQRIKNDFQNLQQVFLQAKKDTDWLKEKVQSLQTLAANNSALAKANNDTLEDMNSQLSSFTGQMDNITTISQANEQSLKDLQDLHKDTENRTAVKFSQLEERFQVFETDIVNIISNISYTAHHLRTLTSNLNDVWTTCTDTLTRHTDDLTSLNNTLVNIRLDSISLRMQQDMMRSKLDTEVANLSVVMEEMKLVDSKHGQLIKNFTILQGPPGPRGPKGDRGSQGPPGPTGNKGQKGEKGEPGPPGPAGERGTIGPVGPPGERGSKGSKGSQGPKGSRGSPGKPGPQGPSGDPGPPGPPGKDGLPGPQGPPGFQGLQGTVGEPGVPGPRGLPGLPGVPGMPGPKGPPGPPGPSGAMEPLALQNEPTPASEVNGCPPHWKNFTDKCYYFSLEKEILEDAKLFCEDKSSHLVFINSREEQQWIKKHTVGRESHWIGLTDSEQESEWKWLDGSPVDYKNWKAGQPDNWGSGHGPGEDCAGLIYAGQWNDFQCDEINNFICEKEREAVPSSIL

MpAFP RI GFP (Marinomonas primoryensis)
glycan array binding signal (z-score) [1]: -0.323

6RG (Lolium perenne)
glycan array binding signal (z-score) [2]: -0.326

PILRa (Mus musculus), Q2YSF3
glycan array binding signal (z-score) [3]: -0.412
glycan array binding signal (z-score) [4]: 3.58

Avaren (Actinomycete K97)
glycan array binding signal (z-score) [5]: -0.124
glycan array binding signal (z-score) [6]: -0.128
glycan array binding signal (z-score) [7]: -0.128
glycan array binding signal (z-score) [4]: -0.174

Siglec-8 (Homo sapiens), Q9NYZ4
glycan array binding signal (z-score) ([8]; mutation: R125K): 4.65
glycan array binding signal (z-score) [9]: 1.23
glycan array binding signal (z-score) [10]: 1.28
glycan array binding signal (z-score) [11]: 0.063
glycan array binding signal (z-score) ([12]; mutation: R125K): -0.024
glycan array binding signal (z-score) [13]: -0.157

wLAT-1A (Homo sapiens), Q01650
glycan array binding signal (z-score) (Man(a1-6)Man): 0.732
glycan array binding signal (z-score) (Man(b1-4)GlcNAc): 0.584
glycan array binding signal (z-score) [12]: -0.345

Aggrecan (Rattus norvegicus), NP_071526
glycan array binding signal (z-score) (Man(b1-4)GlcNAc): -0.071
glycan array binding signal (z-score) [14]: -0.071
glycan array binding signal (z-score) [15]: -0.038

SRLC (Mus musculus), Q8VIF6
glycan array binding signal (z-score) [4]: -0.214

C3b (Homo sapiens), P01024
glycan array binding signal (z-score) [8]: -0.754
glycan array binding signal (z-score) [16]: -0.041

PILRb (Mus musculus), Q2YSF2
glycan array binding signal (z-score) (Man(b1-4)GlcNAc): -0.166
glycan array binding signal (z-score) [17]: -0.463

Neurocan (Homo sapiens), O14594
glycan array binding signal (z-score) [18]: 0.009
glycan array binding signal (z-score) [12]: 2.76

— the supplement of paper PMC8728848
